Assay results: PubChem BioAssay (Tox21)
Records with an inconclusive call do not appear. The source made the active and inactive calls. Unless noted, calls come from the whole dose curve.

Tests used:
[1] = molecular target: Thyrotropin receptor (Homo sapiens) (UniProt P16473); experiment: qHTS assay to identify small molecule agonists of the thyroid stimulating hormone receptor (TSHR) signaling pathway (AID 1224843); note: nearly all actives have a fitted effect of over 45% in size
Procedure, shortened: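 Screening of the Tox21 10K collection used HEK293 cells engineered with TSHR at 800 cells per well. After a 30-min room-temperature compound exposure, HTRF cAMP reagents were added and fluorescence recorded 1 h later.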

[2] = qHTS assay to identify small molecule agonists of the hypoxia (HIF-1) signaling pathway - cell viability counter screen (AID 1224844); note: nearly all actives have a fitted effect of over 50% in size
Procedure, shortened: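 Cells (HRE-bla ME-180, 2,000 per well) sat 5 hrs at 37C, got compound for 17 hrs, were read for CCF4-AM FRET, and were finally lysed with CellTiter-Glo for a 30 min room-temperature luminescence read.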

[3] = qHTS assay to identify small molecule agonists of H2AX (AID 1224845; active = well fitted activation curve with a large enough effect in the signal ratio in the repeat runs, not every such curve was filed as active; the % refers to the signal ratio)
Procedure, shortened: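 Phospho-H2AX Ser139 measured by HTRF (ex 320 nm; em 665 and 620 nm) after 24 hr antibody incubation. Compounds, 15 concentrations, 0.76% DMSO, were applied to CHO-K1 cells for 3hr at 37C before lysis.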

[4] = qHTS assay to identify small molecule agonists of the hypoxia (HIF-1) signaling pathway (AID 1224846; active = well fitted activation curve with a large enough effect in the signal ratio in the repeat runs, not every such curve was filed as active; the % refers to the signal ratio)
Procedure, shortened: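 A low-serum medium (0.5% dialyzed FBS) holding 2,000 HRE-bla ME-180 cells per well is preincubated for 5 hrs, dosed with compounds by pintool, and kept a further 17 hrs at 37C, 5% CO2 before CCF4-AM FRET detection of beta-lactamase.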

[5] = qHTS assay to identify small molecule agonists of H2AX - cell viability counter screen (AID 1224847);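 note: wild-type CHO-K1 cells; top concentration of the series differs between compounds; nearly all actives have a fitted effect of over 30% in size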
Procedure, shortened: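 After overnight plating of 1000 CHO-K1 cells per well, a 15-concentration compound series was applied for 3 hr at 37C. Luminescence from CellTiter-Glo, read following 30 min at room temperature, reflected cell viability.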

[6] = qHTS assay to identify small molecule antagonists of the estrogen related receptor (ERR) signaling pathway from Tox21 library (AID 1224848; active = well fitted curve in the direction sought with a large enough effect in the repeat runs; an effect the other way counts as inactive or inconclusive; note: nearly all actives have a fitted effect of over 50% in size; note: potency is the fitted concentration of half-maximal effect)
Procedure, shortened: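 Antagonist-mode screen of the Tox21 10K library in an NTP-provided ERR reporter cell line; 18 h compound exposure at 37 C, luminescence measured with ONE-Glo.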

[7] = qHTS assay to identify small molecule agonists of the estrogen related receptor (ERR) signaling pathway from Tox21 library (AID 1224849); details: ERR reporter cell line, ONE-Glo luciferase, 18 h; at 92.4 µM (top of the series) unless noted; note: nearly all actives have a fitted effect of over 15% in size
Procedure, shortened: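 Screening used an NTP-provided ERR luciferase cell line. Compounds in DMSO were added 6 h after seeding and left 18 h at 37 C before a 30 min ONE-Glo step and luminescence reading.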

[8] = qHTS RealTime-Glo MT Cell Viability Assay in HepG2 cells - 24 hour (AID 1224867; active = well fitted curve in the direction sought with a large enough effect in the repeat runs; an effect the other way counts as inactive or inconclusive; note: nearly all actives have a fitted effect of over 50% in size)
Procedure, shortened: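 Compound treatment began 5 h after plating HepG2 cells (600/well) with NanoLuc luciferase and prosubstrate. Plates stayed at 37 C for 40 h; luminescence was captured at six time points, 0 h through 40 h.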

[9] = qHTS RealTime-Glo MT Cell Viability Assay in HEK293 cells - 32 hour (AID 1224868; active = well fitted curve in the direction sought with a large enough effect in the repeat runs; an effect the other way counts as inactive or inconclusive; note: top concentration of the series differs between compounds; nearly all actives have a fitted effect of over 50% in size)
Procedure, shortened: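 Quantitative high-throughput screen of the Tox21 10K library in HEK293: cells and RealTime-Glo reagents plated together, compound added at 5 h, luminescence monitored through 40 h at 37 C.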

[10] = A CellTox Green Cytotoxicity Assay to monitor cytotoxicity in HEK293 cells - 0 hour (AID 1224869; active = well fitted curve in the direction sought with a large enough effect in the repeat runs; an effect the other way counts as inactive or inconclusive; note: nearly all actives have a fitted effect of over 50% in size)
Procedure, shortened: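 Fluorescence intensity, read at 0, 8, 16, 24, 32 and 40 h of compound treatment, reflected dye binding to DNA of dead HEK293 cells; compounds (23 nL, DMSO) were added 5 h after plating cells with reagent.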
% is set by controls: 0 for no effect and ±100 for the full control effect.

Chain of Thyrotropin receptor (Homo sapiens) (P16473 whole entry, looked up): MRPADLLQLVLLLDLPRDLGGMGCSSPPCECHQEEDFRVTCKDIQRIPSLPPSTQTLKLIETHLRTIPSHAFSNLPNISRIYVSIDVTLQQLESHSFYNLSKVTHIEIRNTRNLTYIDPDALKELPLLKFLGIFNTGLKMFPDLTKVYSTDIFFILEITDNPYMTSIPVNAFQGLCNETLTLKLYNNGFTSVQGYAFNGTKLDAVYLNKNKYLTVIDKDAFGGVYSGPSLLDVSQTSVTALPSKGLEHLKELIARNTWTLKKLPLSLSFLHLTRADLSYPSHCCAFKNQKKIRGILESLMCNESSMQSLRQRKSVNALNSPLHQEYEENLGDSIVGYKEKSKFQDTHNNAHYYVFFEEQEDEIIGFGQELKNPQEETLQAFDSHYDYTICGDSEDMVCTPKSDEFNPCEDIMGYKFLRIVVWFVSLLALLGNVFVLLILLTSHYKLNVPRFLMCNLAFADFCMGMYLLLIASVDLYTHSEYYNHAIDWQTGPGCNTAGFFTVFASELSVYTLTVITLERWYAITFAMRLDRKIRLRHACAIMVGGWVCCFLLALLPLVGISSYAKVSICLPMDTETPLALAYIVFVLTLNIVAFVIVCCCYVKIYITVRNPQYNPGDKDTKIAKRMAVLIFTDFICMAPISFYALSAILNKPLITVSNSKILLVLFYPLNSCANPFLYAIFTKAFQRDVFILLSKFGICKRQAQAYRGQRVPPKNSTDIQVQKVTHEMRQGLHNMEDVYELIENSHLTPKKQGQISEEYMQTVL

COC[C@H](c1ccc(C(F)(F)F)cc1)N1CCN(C2(C)CCN(C(=O)c3c(C)ncnc3C)CC2)C[C@H]1C
inactive: outcome [1] | Potency [2] | outcome [3] | outcome [4] | Potency [5] | Potency [6] | activity change, positive = activation [7] -5.81% [at 42.5 µM] | outcome [8] | Potency [9] | Potency [10]

Cc1onc(-c2ccccc2)c1-c1ccc(S(N)(=O)=O)cc1
active: Potency [6] 13.3 µM
inactive: outcome [1] | Potency [2] | outcome [3] | outcome [4] | Potency [5] | activity change, positive = activation [7] -32.6% [at 42.5 µM] | outcome [8] | Potency [10]

COC(=O)c1ccc(C(=O)OC)c(C(=O)OC)c1
inactive: outcome [1] | Potency [2] | outcome [3] | outcome [4] | Potency [5] | Potency [6] | activity change, positive = activation [7] -1.41% | outcome [8] | Potency [9] | Potency [10]

COc1cc(CCC(C)=O)ccc1O
inactive: outcome [1] | Potency [2] | outcome [3] | outcome [4] | Potency [5] | Potency [6] | activity change, positive = activation [7] 3.47% | outcome [8] | Potency [9] | Potency [10]

COc1ccc(COC=O)cc1
inactive: outcome [1] | Potency [2] | outcome [3] | outcome [4] | Potency [5] | Potency [6] | activity change, positive = activation [7] -0.945% | outcome [8] | Potency [9] | Potency [10]

OC[C@H]1O[C@@H]2O[C@H]3[C@H](O)[C@@H](O)[C@@H](O[C@H]4[C@H](O)[C@@H](O)[C@@H](O[C@H]5[C@H](O)[C@@H](O)[C@@H](O[C@H]6[C@H](O)[C@@H](O)[C@@H](O[C@H]7[C@H](O)[C@@H](O)[C@@H](O[C@H]8[C@H](O)[C@@H](O)[C@@H](O[C@H]9[C@H](O)[C@@H](O)[C@@H](O[C@H]1[C@H](O)[C@H]2O)O[C@@H]9CO)O[C@@H]8CO)O[C@@H]7CO)O[C@@H]6CO)O[C@@H]5CO)O[C@@H]4CO)O[C@@H]3CO
inactive: outcome [1] | Potency [2] | outcome [3] | outcome [4] | Potency [5] | Potency [6] | activity change, positive = activation [7] 0.681% [at 42.5 µM] | outcome [8] | Potency [9] | Potency [10]

CCC(C)(C)C1CCC(OC)CC1 (stereo not drawn)
inactive: outcome [1] | Potency [2] | outcome [3] | outcome [4] | Potency [5] | Potency [6] | activity change, positive = activation [7] -1.91% | outcome [8] | Potency [9] | Potency [10]

CCCCCCC(=O)OCC
inactive: outcome [1] | Potency [2] | outcome [3] | outcome [4] | Potency [5] | Potency [6] | activity change, positive = activation [7] 6.4% | outcome [8] | Potency [9] | Potency [10]

C=C(C)C1CC=C(C)C(O)C1 (stereo not drawn)
inactive: outcome [1] | Potency [2] | outcome [3] | outcome [4] | Potency [5] | Potency [6] | activity change, positive = activation [7] 2.44% | outcome [8] | Potency [9] | Potency [10]

COC(=O)CCCCCCCCC(=O)OC
inactive: outcome [1] | Potency [2] | outcome [3] | outcome [4] | Potency [5] | Potency [6] | activity change, positive = activation [7] 0.842% | Potency [9] | Potency [10]

O=C(O)c1cccc(C(=O)O)n1
inactive: outcome [1] | Potency [2] | outcome [3] | outcome [4] | Potency [5] | Potency [6] | activity change, positive = activation [7] 2.2% | outcome [8] | Potency [9] | Potency [10]

CCCCC1CCCCC(=O)O1 (stereo not drawn)
inactive: outcome [1] | Potency [2] | outcome [3] | outcome [4] | Potency [5] | Potency [6] | activity change, positive = activation [7] 0.974% | outcome [8] | Potency [9] | Potency [10]

O=S(=O)(O)c1ccccc1O
inactive: outcome [1] | Potency [2] | outcome [3] | outcome [4] | Potency [5] | Potency [6] | activity change, positive = activation [7] -0.0376% | outcome [8] | Potency [9] | Potency [10]

Cc1ccccc1Br
inactive: outcome [1] | Potency [2] | outcome [3] | outcome [4] | Potency [5] | Potency [6] | activity change, positive = activation [7] -0.692% | outcome [8] | Potency [9] | Potency [10]

CNc1ncnc2nc[nH]c12
inactive: outcome [1] | Potency [2] | outcome [3] | outcome [4] | Potency [5] | Potency [6] | activity change, positive = activation [7] 1.91% | outcome [8] | Potency [9] | Potency [10]

NC(CS)C(=O)O (stereo not drawn)
inactive: outcome [1] | Potency [2] | outcome [3] | outcome [4] | Potency [5] | outcome [8] | Potency [9] | Potency [10]

CCCCCCC(CCCCCCCCCCC(=O)OCC(COC(C)=O)OC(C)=O)OC(C)=O (stereo not drawn)
inactive: outcome [1] | Potency [2] | outcome [3] | outcome [4] | Potency [5] | outcome [8] | Potency [9] | Potency [10]

CC1=CC(=O)CCC1
inactive: outcome [1] | Potency [2] | outcome [3] | outcome [4] | Potency [5] | outcome [8] | Potency [9] | Potency [10]

C=CCOCC(O)CS(=O)(=O)O (stereo not drawn)
inactive: outcome [1] | Potency [2] | outcome [3] | outcome [4] | Potency [5] | outcome [8] | Potency [9] | Potency [10]

Nc1nc(F)nc2c1ncn2[C@@H]1O[C@H](CO)[C@@H](O)[C@@H]1O
inactive: outcome [1] | Potency [2] | outcome [3] | outcome [4] | Potency [5] | outcome [8] | Potency [9] | Potency [10]

Cc1c(F)cc2c(=O)c(C(=O)O)cn3c2c1CCC3C (stereo not drawn)
inactive: outcome [1] | Potency [2] | outcome [3] | outcome [4] | Potency [5] | activity change, positive = activation [7] -37.3% [at 42.5 µM] | Potency [9] | Potency [10]

CCCCCCCCCCCCCCC
inactive: outcome [1] | Potency [2] | outcome [3] | outcome [4] | Potency [5] | Potency [6] | activity change, positive = activation [7] 4.59% | Potency [9] | Potency [10]

NC(=O)CCCCC1CCSS1 (stereo not drawn)
inactive: outcome [1] | Potency [2] | outcome [3] | outcome [4] | Potency [5] | outcome [8] | Potency [9] | Potency [10]
